The record followed here is PubChem BioAssay (NCI).

Some test systems named below: NCI-H23 lung; NCI-H226 lung; NCI-H322M lung; HOP-62 NSCLC; NCI-H460 lung; 786-0 renal; MDA-MB-231 breast; SF-268 CNS; SF-539 CNS; M14 melanoma; U251 CNS; PC-3 prostate; UACC-62 melanoma; SK-MEL-28 melanoma; UO-31 renal; OVCAR-3 ovarian; SW-620 colon; MCF7 breast; HCT-116 colon; KM12 colon.
Common to all, as to experiment: NCI-60 one-dose screen, 48 h (100 = growth as untreated, 0 = no growth, -100 = all killed)
Settings in all cases: 10 µM unless noted

About 83,000 compounds went through this panel and 20% of them were active in at least one assay; those are over-represented in the sample as a whole.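 Testing used 96-well plates and a 48-hour single-concentration exposure. Example: -40 means 40% of the starting cells died.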 Unmarked numbers belong to inactive results. The source made the active and inactive calls. How the source made its calls: active means growth percent below 10; inactive means the rest.

Consider `CCC(CO)NC1CCCCC1` (stereo not given), for which the growth in the assay with NCI-H23 lung is 87.5%; in the assay with NCI-H226 lung, 114%; with NCI-H322M lung, 97.2%; in the assay on HOP-62 NSCLC, 88.7%; in the assay on NCI-H460 lung, 100%; in the assay on 786-0 renal, 76%. In addition, the growth with MDA-MB-231 breast is 58%; in the assay on SF-268 CNS, 86.9%; with SF-539 CNS it was 17.7%; with M14 melanoma it was 84.6%; in the assay on U251 CNS it was 55.1%; in the assay with PC-3 prostate it was 92.2%. For the same compound, the growth in the assay on UACC-62 melanoma is 91.9%; in the assay with SK-MEL-28 melanoma, 102%; in the assay on UO-31 renal, 66%; with OVCAR-3 ovarian it was 100%; with SW-620 colon, 34.6%; in the assay on MCF7 breast, 63.4%. For the same compound, the values for the growth with HCT-116 colon and in the assay with KM12 colon were 26.8% and 54.6%, respectively.

For `C[C@]12CCc3sc(-c4ccc(Cl)cc4)nc3C1=CC[C@@H]1[C@@H]2CC[C@]2(C)C(=O)CC[C@@H]12`, the growth is 71.3% in the assay on NCI-H23 lung; 84.3% with NCI-H226 lung; 82.6% in the assay on NCI-H322M lung; 66% with HOP-62 NSCLC; 72.5% in the assay on NCI-H460 lung; 53.4% in the assay on 786-0 renal. For the same compound, the growth in the assay with MDA-MB-231 breast is 64.3%; in the assay on SF-268 CNS, 64.4%; in the assay with SF-539 CNS, 29.6%; in the assay on M14 melanoma, 97.6%; in the assay with U251 CNS it was 36.7%; with PC-3 prostate it was 50%. The growth in the assay on UACC-62 melanoma was 51.1%; in the assay on SK-MEL-28 melanoma it was 63.1%; in the assay on UO-31 renal it was 47.3%; in the assay with OVCAR-3 ovarian it was 27.2%; in the assay on SW-620 colon, 22.9%; in the assay with MCF7 breast, 24.4%. The growth is 52.3% in the assay on HCT-116 colon and 66.8% with KM12 colon.

For `COc1cc(C2=NN(c3ccccc3)C(c3sc(N(CCCl)CCCl)nc3Cl)C2)cc(OC)c1OC` (stereo not given), the growth was 92.5% with NCI-H23 lung; 81.8% with NCI-H226 lung; 91.4% in the assay on NCI-H322M lung; 79.7% in the assay on HOP-62 NSCLC; 91.6% in the assay with NCI-H460 lung; 91.8% in the assay on 786-0 renal. The growth in the assay on MDA-MB-231 breast was 85.6%; in the assay on SF-268 CNS, 80.7%; in the assay on SF-539 CNS, 110%; with M14 melanoma, 91.5%; with U251 CNS, 85.6%; in the assay on PC-3 prostate, 73.9%. Also, the growth in the assay with UACC-62 melanoma was 48.4%; with SK-MEL-28 melanoma, 99.1%; in the assay with UO-31 renal it was 75.5%; in the assay on OVCAR-3 ovarian it was 98.7%; with SW-620 colon, 97.2%; in the assay with MCF7 breast, 86.6%. Also, the growth with HCT-116 colon was 80.3%; in the assay on KM12 colon, 82.8%.

Consider `S=P(Nc1ccccc1)(Nc1ccccc1)c1ccccc1`, for which the growth is 92.5% with NCI-H23 lung; 112% in the assay on NCI-H226 lung; 107% in the assay on NCI-H322M lung; 90.7% with HOP-62 NSCLC; 103% in the assay with NCI-H460 lung; 94.6% in the assay with 786-0 renal. The growth was 90% with MDA-MB-231 breast; 90.8% in the assay on SF-268 CNS; 95.8% in the assay with SF-539 CNS; 97.7% in the assay with M14 melanoma; 92.1% in the assay with U251 CNS; 85.9% in the assay on PC-3 prostate. For the same compound, the growth in the assay on UACC-62 melanoma is 84.2%; with SK-MEL-28 melanoma, 119%; in the assay with UO-31 renal, 87.7%; in the assay with OVCAR-3 ovarian, 103%; with SW-620 colon, 103%; in the assay on MCF7 breast, 109%. Also, the growth is 81.1% with HCT-116 colon and 102% in the assay on KM12 colon.

For the compound `Oc1ccc2c3c1O[C@H]1c4[nH]c5ccccc5c4C[C@@]4(O)C(C2)N(CC2CC2)CC[C@]314`, the growth in the assay with NCI-H23 lung is 90.9%; with NCI-H226 lung, 94.4%; with NCI-H322M lung, 94.3%; with HOP-62 NSCLC, 95.9%; in the assay with NCI-H460 lung, 107%; in the assay on 786-0 renal, 95.2%. For the same compound, the growth was 101% with MDA-MB-231 breast; 93.2% with SF-268 CNS; 103% with SF-539 CNS; 98.6% in the assay with M14 melanoma; 90.2% in the assay with U251 CNS; 88.1% with PC-3 prostate. Also, the growth is 102% with UACC-62 melanoma; 105% with SK-MEL-28 melanoma; 69.9% in the assay with UO-31 renal; 89.1% with OVCAR-3 ovarian; 99.9% in the assay on SW-620 colon; 99.7% in the assay on MCF7 breast. The growth is 89.8% in the assay with HCT-116 colon and 90.7% in the assay on KM12 colon.

As for `ClCCN(CCCl)c1ccc(C=NCCc2c[nH]c3ccccc23)cc1`, the growth in the assay with NCI-H23 lung was 71.7%; with NCI-H226 lung, -10.5% (active); with NCI-H322M lung, 111%; in the assay on HOP-62 NSCLC it was 73.1%; in the assay on NCI-H460 lung, 22.6%; with 786-0 renal, 63.4%. Also, the growth in the assay with MDA-MB-231 breast was 98.8%; in the assay on SF-268 CNS it was 72.2%; in the assay on SF-539 CNS it was 71.8%; with M14 melanoma, 91.6%; with U251 CNS it was 72.6%; in the assay with PC-3 prostate, 57%. The growth was 56.9% in the assay with UACC-62 melanoma; 108% in the assay with SK-MEL-28 melanoma; 60.6% with UO-31 renal; 93.3% in the assay on OVCAR-3 ovarian; 84.4% in the assay on SW-620 colon; 56% with MCF7 breast. The growth in the assay with HCT-116 colon is 79%; with KM12 colon, 101%.

Consider `Cc1cccc(N(C)c2cccc3c2C(=O)[Se]C3)c1C`, for which the growth is 31.2% with NCI-H23 lung; 36.6% in the assay with NCI-H226 lung; 72.8% with NCI-H322M lung; 18.8% in the assay with HOP-62 NSCLC; 62.8% with NCI-H460 lung; 78% in the assay with 786-0 renal. The growth is 53.6% in the assay with MDA-MB-231 breast; 52.4% in the assay with SF-268 CNS; 56.4% with SF-539 CNS; 26.7% with M14 melanoma; 47% with U251 CNS; 66.7% in the assay on PC-3 prostate. Besides, the growth was 64.6% in the assay on UACC-62 melanoma; 75.6% in the assay on SK-MEL-28 melanoma; 23% in the assay on UO-31 renal; 66.3% in the assay with OVCAR-3 ovarian; 67.1% in the assay on SW-620 colon; 49.6% in the assay on MCF7 breast. Besides, the results for the growth with HCT-116 colon and in the assay on KM12 colon were 3.47% (active) and 14.6%, respectively.

On to `CCC(/C=C(C)/C=C/C(=O)c1c(O)c(-c2ccc(O)cc2)c[nH]c1=O)CO` (stereo not given), for which the growth was 98.4% in the assay with NCI-H23 lung; 106% in the assay with NCI-H226 lung; 96% in the assay on NCI-H322M lung; 98% in the assay on HOP-62 NSCLC; 93.4% in the assay with NCI-H460 lung; 87.6% in the assay on 786-0 renal. Further, the growth was 111% in the assay on MDA-MB-231 breast; 45.1% in the assay on SF-268 CNS; 77.4% in the assay on SF-539 CNS; 104% in the assay on M14 melanoma; 67.6% with U251 CNS; 27.7% in the assay with PC-3 prostate. The growth was 99.8% in the assay with UACC-62 melanoma; 105% in the assay on SK-MEL-28 melanoma; 67.9% in the assay on UO-31 renal; 41.8% in the assay on OVCAR-3 ovarian; 100% in the assay on SW-620 colon; 88.7% in the assay on MCF7 breast. In addition, the values for the growth in the assay on HCT-116 colon and with KM12 colon were 80.1% and 47%, respectively.
